PubChem BioAssay (NCI)
About 83,000 compounds went through this panel and 20% of them were active in at least one assay; those are over-represented in the sample as a whole.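 In brief: 96-well plates, 48 h treatment, single concentration, percent growth endpoint.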 Unmarked numbers belong to inactive results. Calls of active or inactive are those of the source. How the source made its calls: active means growth percent below 10; inactive means the rest.

How the values were obtained:
Experiment in all cases: NCI-60 one-dose screen, 48 h (100 = growth as untreated, 0 = no growth, -100 = all killed)
HCT-15 colon = conditions: 10 µM unless noted
HT29 colon = conditions: 10 µM unless noted
SNB-75 CNS = conditions: 10 µM unless noted
SNB-19 CNS = conditions: 10 µM unless noted
U251 CNS = conditions: 10 µM unless noted
PC-3 prostate = conditions: 10 µM unless noted
SK-MEL-5 melanoma = conditions: 10 µM unless noted
UACC-62 melanoma = conditions: 10 µM unless noted
LOX IMVI melanoma = conditions: 10 µM unless noted
SK-MEL-28 melanoma = conditions: 10 µM unless noted
SK-MEL-2 melanoma = conditions: 10 µM unless noted
EKVX NSCLC = conditions: 10 µM unless noted
SN12C renal = conditions: 10 µM unless noted
UO-31 renal = conditions: 10 µM unless noted
ACHN renal = conditions: 10 µM unless noted
CAKI-1 renal = conditions: 10 µM
A498 renal = conditions: 10 µM unless noted
CCRF-CEM leukemia = conditions: 10 µM unless noted
MOLT-4 leukemia = conditions: 10 µM unless noted

Compound | growth (HCT-15 colon) | growth (HT29 colon) | growth (SNB-75 CNS) | growth (SNB-19 CNS) | growth (U251 CNS) | growth (PC-3 prostate) | growth (SK-MEL-5 melanoma) | growth (UACC-62 melanoma) | growth (LOX IMVI melanoma) | growth (SK-MEL-28 melanoma) | growth (SK-MEL-2 melanoma) | growth (EKVX NSCLC) | growth (SN12C renal) | growth (UO-31 renal) | growth (ACHN renal) | growth (CAKI-1 renal) | growth (A498 renal) | growth (CCRF-CEM leukemia) | growth (MOLT-4 leukemia)
C=CCn1c(SCC(=O)Nc2ccc(C(=O)/C=C/c3cc(OC)c(OC)c(OC)c3)cc2)nnc1-c1ccc(OC)cc1 | -1.54% (active) | -27.9% (active) | 6.75% (active) | 14.3% | -65.2% (active) | 25.1% | 1.15% (active) | -6.54% (active) | -43.5% (active) | 10.1% | 15.1% | 14.1% | 13.8% | -79.6% (active) | -56.1% (active) | 16.5% | -3.03% (active) | 6.53% (active) | 
CN1C(=O)C2(NN=C(c3cccc4ccccc34)S2)c2ccccc21 (stereo not drawn) | 28.3% | 50.8% | 73.4% | 33.7% | 9.26% (active) | 19.7% | 41.8% | 17.2% | 31.3% | 32.4% | 37.1% | 24% | 31.5% | 18.5% | 30.5% | 25.7% | 47% | 9.4% (active) | 
CCOC(=O)n1cnc2c(Cl)ncnc21 | 112% | 106% | 93.9% | 86.4% | 101% | 113% | 95.8% | 104% | 88.6% | 121% | 154% | 106% | 119% | 97% | 108% | 89.8% | 86% | 109% | 106%
CCn1c(SC)nnc1-c1cc2c([nH]c3ccccc32)c(-c2cccc(O)c2)n1 | 20.4% | 50.7% | -23.1% (active) | 52.8% | 15.5% | 24.6% | -16.2% (active) | 36.7% | 16.5% | 41.3% | 15.6% | 21.6% | 39.5% | 24.1% | 30.5% | 25.3% | -2.24% (active) | 18.4% | 
C[C@]12O[C@H]1[C@H](O)c1c(cc(O)c3c1C(=O)c1cccc(O)c1-3)C2=O | 103% | 92.9% | 86.3% | 104% | 97.6% | 87.3% | 97.7% | 88.2% | 87.8% | 107% | 99.3% | 97.8% | 88.8% | 91.1% | 99.3% | 99.9% | 86.4% | 92% | 86.6%
O=C(Nc1ccc(-n2cc(-c3ccncc3)c(-c3ccc(O)c(Cl)c3)n2)cc1)c1cc(Cl)cc(Cl)c1 | 11.2% | -19.5% (active) | 60.6% | 50% | 26.8% | 35.6% | 2.65% (active) | 65.9% | 1.16% (active) | 53.4% | 7.85% (active) | 56.5% | 35.8% | 16.4% | 16.2% | 45.8% | 95.4% | 16.9% | 11.1%
O=C(Nc1ccc(-n2ccc3c(NC(=O)c4ccccc4)nccc32)cc1)c1cccc(C(F)(F)F)c1 | 14.1% | 2.7% (active) | 43.9% | 37.4% | 17.7% | 40.4% | 16.5% | 35.4% | 6.29% (active) | 48.1% | 46.1% | 52.7% | 39.8% | 23.7% | 33.4% | 19.4% | 39% | 22.1% | 
O=C(Nc1ccc(-n2ccc3c(NC(=O)c4ccccc4)ncnc32)cc1)Nc1ccc(Cl)c(C(F)(F)F)c1 | -53.2% (active) | -85.8% (active) | 53.5% | 9.33% (active) | -79.6% (active) | -38.8% (active) | 8.12% (active) | 29.7% | 2.99% (active) | 34.6% | -22.3% (active) | 8.35% (active) | 16.4% | 23.5% | 4.23% (active) | -36.8% (active) | 18.3% | -14.5% (active) | 1.2% (active)
